# Test results from PubChem BioAssay (NCI).
# About 83,000 compounds went through this panel and 20% of them were active in at least one assay; those are over-represented in the sample as a whole.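 How to read the values: 0–100, growth inhibition (40 = 60% inhibited); 0, no net growth; -100 to 0, cell death (-40 = 40% of starting cells died; -100 = all dead).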 Activity calls are given as the source filed them. Rule for the calls: active = growth percent below 10; inactive = the rest.
# System: HL-60(TB) leukemia
# Test: NCI-60 one-dose screen, 48 h (100 = growth as untreated, 0 = no growth, -100 = all killed)
# Conditions: 10 µM unless noted
row,Structure (SMILES),growth
1,Cc1ccc(NC(=O)Nc2cccnc2)cc1NC(=O)Nc1cccnc1,71.1% (inactive)
2,COC(=O)c1nc(-c2ccccc2)oc1S(=O)(=O)N1CCN(c2ccc(OC)cc2)CC1,21.8% (inactive)
3,CCOC(=O)[C@@H]1[C@H](c2ccccc2)[C@H]([N+](=O)[O-])[C@H](c2cn(-c3ccccc3)nc2C)N1Cc1ccccc1,77.7% (inactive)
4,O=c1[nH]c(-c2ccc(Cl)cc2)cn1-c1ccc(-n2cc(-c3ccc(Cl)cc3)[nH]c2=O)cc1,112% (inactive)
5,COc1ccc(/C=N/OCC(O)CNCc2ccccc2)cc1OC1CCCC1 (stereo not given),105% (inactive)
6,NC(=NCCCOc1ccc(F)cc1)Nc1ccc(I)cc1,72.6% (inactive)
7,OC(COc1cccc2ccccc12)CN1CCN(c2ccccc2Cl)CC1 (stereo not given),103% (inactive)
8,O=C1Nc2ccccc2/C1=C/C(=N/c1nnc(-c2ccc(Cl)cc2)s1)c1ccccc1,-31.8% (active)
9,N#Cc1nc(-c2ccc(Cl)cc2)cc(-c2ccc(Nc3nc(N4CCCCC4)nc(N4CCCCC4)n3)cc2)c1N,99.2% (inactive)
10,COc1ccc(-c2nc(N=Nc3c(O)[nH]c4ccccc34)nc(N3CCOCC3)c2C#N)cc1,90.5% (inactive)
11,O=S(=O)(c1cccc(NC2=Nc3cccc4cccc2c34)c1)N1CCCC1,60.8% (inactive)
12,O=C(Nc1ccc2[nH]ncc2c1)c1csc(Nc2ccccc2)n1,9.35% (active)
13,NCc1cn2cc(Cl)sc2n1,129% (inactive)
14,Cc1ccccc1NC(=O)c1sc2nc3c(cc2c1N)CCCC3,11.8% (inactive)
15,O=C1CCC(=O)N1C1CCCCC1,92.5% (inactive)
16,CC(C)c1ccc2c(c1)CC[C@H]1[C@](C)(C(=O)OCC#CCN3CCCC3)CCC[C@]21C,55.5% (inactive)
17,c1ccc2c(-c3nccs3)c[nH]c2c1,85.1% (inactive)
18,C=C1C(=O)O[C@H]2[C@H]1CC/C(Cn1cc(-c3ccc(N)cc3)nn1)=C\CC[C@@]1(C)O[C@@H]21,-27.9% (active)
19,Clc1ccccc1[C@@H]1C[C@@H]2Cc3cc(Br)c4ccccc4c3N1O2,7.98% (active)
20,Cc1cccc(NC(=O)Nc2ccc(-n3cnc4cc(-c5ccc(O)cc5)ccc43)cc2)c1,8.69% (active)

row,Structure (SMILES),growth
1,Cc1cc(C)c([O-])c(CN(C)CCN(C)Cc2cc(C)cc(C)c2[O-])c1.O=C([O-])c1cccc(C(=O)[O-])n1.[Ti+4],-7.45% (active)
2,Nc1nc(N)c2cc(CNc3ccc(C(=O)NC(CC(=O)O)C(=O)O)cc3)ccc2n1 (stereo not given),19.4% (inactive)
3,c1ccc(-c2n(Cc3ccc4ccccc4c3)cc[n+]2Cc2ccc3ccccc3c2)cc1,-47.6% (active)
4,Cl.Fc1c[c-]c(-c2ccccn2)c(F)c1.[Pt].c1ccc([PH+](c2ccccc2)c2ccccc2[PH+](c2ccccc2)c2ccccc2)cc1,-24.7% (active)
5,COc1ccc2sc3c(NCCO)nc4ccccc4c3c(=O)c2c1,104% (inactive)
6,CCN(CC)CCCC(C)Nc1ccc2cc(OC)ccc2n1 (stereo not given),126% (inactive)
7,COc1ccc(C(=O)/C=C/c2cc(-c3cc(OC)c(OC)c(OC)c3)n[nH]2)cc1,23.2% (inactive)
8,COCCN(C(=O)Cc1cccs1)C(C(=O)NCc1ccc(OC)cc1)c1ccc(C(C)C)cc1 (stereo not given),105% (inactive)
9,N#Cc1nc(-c2ccccc2)oc1S(=O)(=O)N1CCN(c2ccccc2)CC1,75.6% (inactive)
10,CCN(CC)CC(=O)N(CC)c1ccc(C)c(Cl)c1,71.7% (inactive)
11,CC/C(Cc1ccccc1)=C(\c1ccc(OCCCN(C)C)cc1)c1ccc(OC(=O)NCc2ccccc2)cc1,57.2% (inactive)
12,CCCCC1COc2cccc3c(SCC(=O)N(C)c4cccc5ccccc45)cc[n+]1c23 (stereo not given),89.8% (inactive)
13,COc1c(-c2cc(-c3ccc(C)o3)[nH]c(=O)n2)c(O)cc2occc12,38.2% (inactive)
14,O=C1c2c(c3c4ccccc4n(CCCCCCN4CCOCC4)c3c3[nH]c4ccccc4c23)C(=O)N1O,77.7% (inactive)
15,O=C1CN(Cc2ccc(C(=O)NO)cc2)C(=O)[C@@H](Cc2ccccc2)N1,130% (inactive)
16,C#CCOc1c(OC)cc(C(=O)/C(C)=C/c2cccc(N=[N+]=[N-])c2)cc1OC,1.17% (active)
17,O=C1Cc2c(sc3c(F)cccc23)C(c2ccccc2[N+](=O)[O-])N1 (stereo not given),116% (inactive)
18,c1ccc(CCn2nnc3c(Nc4ccc(N5CCOCC5)cc4)ncnc32)cc1,96.7% (inactive)
19,Cc1cn(-c2cc(NC(=O)c3ccc(C)c(Nc4nccc(-c5cnccn5)n4)c3)cc(C(F)(F)F)c2)cn1,33.4% (inactive)
20,C[C@@H]1C(=O)N(C[C@H](Cc2ccccc2)NC(=O)OCc2ccccc2)[C@]1(Cc1ccccc1)C(=O)OC(C)(C)C,81.5% (inactive)
